{"source": "PubChem BioAssay (NCATS)", "key": {"[1]": {"molecular_target": "Tyrosine-protein kinase Yes (Homo sapiens) (UniProt P07947)", "sequence (P07947 whole entry, looked up)": "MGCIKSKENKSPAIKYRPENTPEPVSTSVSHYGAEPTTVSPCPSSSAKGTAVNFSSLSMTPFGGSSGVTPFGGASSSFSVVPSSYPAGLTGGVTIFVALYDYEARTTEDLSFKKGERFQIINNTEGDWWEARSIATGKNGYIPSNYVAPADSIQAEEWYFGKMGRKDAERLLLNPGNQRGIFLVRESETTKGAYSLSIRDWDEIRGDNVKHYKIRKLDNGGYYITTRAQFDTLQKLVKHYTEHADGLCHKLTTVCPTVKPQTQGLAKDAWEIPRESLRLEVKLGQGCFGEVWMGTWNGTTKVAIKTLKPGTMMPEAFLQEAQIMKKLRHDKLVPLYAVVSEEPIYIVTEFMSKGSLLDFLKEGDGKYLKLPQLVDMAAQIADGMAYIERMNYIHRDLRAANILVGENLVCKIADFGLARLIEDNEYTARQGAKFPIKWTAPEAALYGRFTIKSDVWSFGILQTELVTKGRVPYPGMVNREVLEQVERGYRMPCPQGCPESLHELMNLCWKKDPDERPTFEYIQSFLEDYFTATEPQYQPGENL", "experiment": "qHTS for small molecule inhibitors of Yes1 kinase: Primary Screen (AID 686947); further: nearly all actives have a fitted effect of over 60% in size; further: potency means the concentration at half of the fitted maximal effect", "outline": "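Yes1 (4 nM) preincubated 20 min with compound, then 60 min room-temperature reaction with 0.1 mM ATP and 0.3 mg/mL poly(E4Y) in pH 7.5 Tris, 10 mM MgCl2. ADP measured by ADP-Glo luminescence, normalised to enzyme/no-enzyme controls.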"}, "[2]": {"experiment": "qHTS for small molecule inhibitors of Yes1 kinase: Counter Assay (AID 686950);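 further: no kinase present so only ADP-Glo detection of a fixed ADP amount is tested; luminescence from ADP-Glo reporting ADP in a fixed ATP and ADP mixture; series mostly up to about 77 µM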", "outline": "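Enzyme-free ADP-Glo interference check: compounds were preincubated 20 min in buffer, then an ATP/ADP mix (0.08 mM ATP, 0.02 mM ADP final) was added for 60 min at room temperature before two-step ADP-Glo luminescence detection.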"}}, "note": "Results filed as inconclusive are left out. Entries that show only a call come without a potency. The source made the active and inactive calls. The call rests on the fitted dose curve; in most records, active means well fitted curve in the direction sought with a large enough effect; inconclusive means small, poorly fitted or top-dose-only effect, or another doubt; inactive means no such curve, though single readings can be large; an effect the other way counts as inactive or inconclusive.", "data": [{"smiles": "N#Cc1c(O)c2c(-c3ccc(-c4ccccc4O)cc3)csc2[nH]c1=O", "values": [{"measurement": "Potency", "setting": "[1]", "value": "inactive"}, {"measurement": "outcome", "setting": "[2]", "value": "inactive"}]}, {"smiles": "CC=C1NC(=O)[C@H]2CSSCCC=C[C@H](CC(=O)N[C@H](C(C)C)C(=O)N2)OC(=O)[C@H](C(C)C)NC1=O", "values": [{"measurement": "Potency", "setting": "[1]", "value": "inactive"}, {"measurement": "outcome", "setting": "[2]", "value": "inactive"}]}, {"smiles": "CC(=O)OCCN1C(=O)c2c(C)nc3ccc(S(=O)(=O)N4CCOCC4)cc3c2C1=O", "values": [{"measurement": "Potency", "setting": "[1]", "value": "inactive"}, {"measurement": "outcome", "setting": "[2]", "value": "inactive"}]}, {"smiles": "CC(C)[C@H](C(=O)Nc1ccc(C(=O)NO)cc1)c1ccccc1", "values": [{"measurement": "Potency", "setting": "[1]", "value": "inactive"}, {"measurement": "outcome", "setting": "[2]", "value": "inactive"}]}, {"smiles": "CC(=O)OCC(=O)[C@@]1(O)[C@H](C)C[C@H]2[C@@H]3C=C(C)C4=Cc5c(cnn5-c5ccccc5)C[C@]4(C)[C@@H]3[C@@H](O)C[C@@]21C", "values": [{"measurement": "Potency", "setting": "[1]", "value": "inactive"}, {"measurement": "outcome", "setting": "[2]", "value": "inactive"}]}, {"smiles": "CCOc1cc2ncc(C#N)c(Nc3ccc(F)c(Cl)c3)c2cc1NC(=O)C=CCN(C)C", "values": [{"measurement": "outcome", "setting": "[2]", "value": "inactive"}]}, {"smiles": "CCCCN1CCC(CNC(=O)c2c3n(c4ccccc24)CCCO3)CC1", "values": [{"measurement": "Potency", "setting": "[1]", "value": "inactive"}, {"measurement": "outcome", "setting": "[2]", "value": "inactive"}]}, {"smiles": "C=CC(=O)Nc1cc2c(Nc3ccc(F)c(Cl)c3)ncnc2cc1OCCCN1CCOCC1", "values": [{"measurement": "outcome", "setting": "[2]", "value": "inactive"}]}, {"smiles": "CN(C)CCCN=c1c2ccccc2n(C)c2[nH]c(=O)n(C)c(=O)c12", "values": [{"measurement": "Potency", "setting": "[1]", "value": "inactive"}, {"measurement": "outcome", "setting": "[2]", "value": "inactive"}]}, {"smiles": "Cc1[nH]c2ccccc2c1CCNCc1ccc(C=CC(=O)NO)cc1", "values": [{"measurement": "outcome", "setting": "[2]", "value": "inactive"}]}, {"smiles": "CCN1CCN(CC(=O)Nc2ccc(-c3cccc4c(=O)cc(N5CCOCC5)oc34)c3sc4ccccc4c23)CC1", "values": [{"measurement": "Potency", "setting": "[1]", "value": "inactive"}, {"measurement": "outcome", "setting": "[2]", "value": "inactive"}]}, {"smiles": "C#Cc1cccc(Nc2ncnc3cc(OC)c(OCCCCCCC(=O)NO)cc23)c1", "values": [{"measurement": "outcome", "setting": "[2]", "value": "inactive"}]}, {"smiles": "Nc1nccc(Oc2ccc(NC(=O)c3c[nH]cc(-c4ccc(F)cc4)c3=O)cc2F)c1Cl", "values": [{"measurement": "Potency", "setting": "[1]", "value": "48.7 µM (active)"}, {"measurement": "outcome", "setting": "[2]", "value": "inactive"}]}]}
